9 molecules from PubChem BioAssay (NCI) can be followed below.

Compounds without any hit were thinned out: in the full panel of roughly 79,000, 15% have a hit. A number with no mark means an inactive call. The source made the active and inactive calls. Cut-off read from the data, not from the text of the source: active = growth inhibition above about 70%; inactive = the rest.

A short description of test [1]: NCI Yeast Anticancer Drug Screen. Data for the rad50 strain (AID 155).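 Note: 0% = growth of vehicle-only cultures of the same strain.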 Conditions: S. cerevisiae rad50 strain growth inhibition, stronger effect = higher value. Put shortly:
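Readout: growth inhibition relative to vehicle-treated cultures. Compound exposure was carried out in a genetically defined yeast strain deficient in DNA damage repair.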

Test [2] can be described thus: NCI Yeast Anticancer Drug Screen. Data for the mec2-1 strain (AID 157). Conditions: S. cerevisiae mec2-1 strain, stronger effect = higher value. A digest of the protocol:
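Each compound was tested on mec2-1 yeast, a strain altered in DNA damage repair or cell cycle control. Growth inhibition is reported relative to vehicle.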

A short description of test [3]: NCI Yeast Anticancer Drug Screen. Data for the sgs1 mgt1 strain (AID 161).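 Note: 0% = growth of cultures given vehicle only.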 Conditions: S. cerevisiae sgs1 mgt1 strain, stronger effect = higher value. Put shortly: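 Genetically altered yeast, compound exposure, growth inhibition relative to vehicle.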
Test [4] in a line: NCI Yeast Anticancer Drug Screen. Data for the cln2 rad14 strain (AID 165).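 Note: 0% = growth equal to vehicle treated cultures.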 Conditions: S. cerevisiae cln2 rad14 strain, stronger effect = higher value. Put shortly: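 Test compounds were added to cln2 rad14 yeast cultures; inhibition of growth was then determined by comparison with vehicle treatment.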
A short description of test [5]: NCI Yeast Anticancer Drug Screen. Data for the bub3 strain (AID 167). The settings on record: S. cerevisiae bub3 mutant strain, stronger effect = higher value. Put shortly: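 Readout: yeast growth inhibition, expressed relative to vehicle-only wells. The test organism is a mutant strain from a panel with lesions in DNA repair or checkpoint genes.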
Test [6] is described as follows: NCI Yeast Anticancer Drug Screen. Data for the mlh1 rad18 strain (AID 175). Conditions: S. cerevisiae mlh1 rad18 strain growth inhibition, stronger effect = higher value. A digest of the protocol: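 Inhibition values reflect reduced growth of mutant yeast versus vehicle-treated controls following compound exposure; the mutations affect DNA damage repair.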
Setting [7] is: at 5.0 µM (retest, dose inferred, filed as 0.5).
The mark [8] stands for this setting: at 50.0 µM (retest, dose inferred, filed as 5.0).

With `O=C1/C(=C/c2ccccc2)CCC/C1=C\c1ccc(O)c(CN2CCCCC2)c1`, the growth inhibition in test [1] (setting [7]) is 25%; in test [1] (setting [8]), 42%; in test [1] (at 50.0 µM) it was -4.05%; in test [2] (setting [7]), 16%; in test [2] (setting [8]) it was 27%; in test [2] (at 50.0 µM), 1.95%. Besides, the growth inhibition in test [3] (setting [7]) is 26%; in test [3] (setting [8]), 47%; in test [3] (at 50.0 µM), 88.8% (active); in test [4] (setting [7]), 18%; in test [4] (setting [8]), 12%; in test [4] (at 50.0 µM), 74.9% (active). Besides, the growth inhibition is 21% in test [5] (setting [7]); 32% in test [5] (setting [8]); 82.2% (active) in test [5] (at 50.0 µM); 25% in test [6] (setting [7]); 44% in test [6] (setting [8]); 90.8% (active) in test [6] (at 50.0 µM).
`CC(=O)NC1CCCCC1CC1CCCCC1` (configuration not stated): the growth inhibition in test [1] (setting [7]) is -146%; in test [1] (setting [8]), -23%; in test [1] (at 50.0 µM), 19.2%; in test [2] (setting [7]), -48%; in test [2] (setting [8]), -44%; in test [2] (at 50.0 µM), 20.1%. Besides, the growth inhibition in test [3] (setting [7]) was -63%; in test [3] (setting [8]) it was -32%; in test [3] (at 50.0 µM), 35.8%; in test [4] (setting [7]), -57%; in test [4] (setting [8]) it was -52%; in test [4] (at 50.0 µM), 79.2% (active). The growth inhibition in test [5] (setting [7]) is -68%; in test [5] (setting [8]), -49%; in test [5] (at 50.0 µM), 24%; in test [6] (setting [7]), -125%; in test [6] (setting [8]), -138%; in test [6] (at 50.0 µM) it was 16.9%.
For `CCCCCCC(OCCC)OCCC`, the growth inhibition was -4% in test [1] (setting [7]); -3% in test [1] (setting [8]); 35.8% in test [1] (at 50.0 µM); -28% in test [2] (setting [7]); -1% in test [2] (setting [8]); -15.6% in test [2] (at 50.0 µM). The growth inhibition in test [3] (setting [7]) is -3%; in test [3] (setting [8]) it was -1%; in test [3] (at 50.0 µM), 5%; in test [4] (setting [7]), -2%; in test [4] (setting [8]), 1%; in test [4] (at 50.0 µM), 74% (active). For the same molecule, the growth inhibition in test [5] (setting [7]) is -10%; in test [5] (setting [8]), -6%; in test [5] (at 50.0 µM) it was -0.5%; in test [6] (setting [7]) it was -2%; in test [6] (setting [8]), -1%; in test [6] (at 50.0 µM), 38.4%.
For `COc1cccc2c1C(=O)c1c(O)c3c(c(O)c1C2=O)C[C@@](O)(C(C)=O)C[C@@H]3OC1CC(N(CCO)Cc2ccccc2)C(O)C(C)O1` (some centres not stated), the growth inhibition in test [1] (setting [7]) is 97% (active); in test [1] (setting [8]), 99% (active); in test [1] (at 50.0 µM), 91.2% (active); in test [2] (setting [7]) it was 99% (active); in test [2] (setting [8]), 100% (active); in test [2] (at 50.0 µM) it was 91.3% (active). For the same molecule, the growth inhibition in test [3] (setting [7]) is 95% (active); in test [3] (setting [8]), 99% (active); in test [3] (at 50.0 µM), 91.5% (active); in test [4] (setting [7]), 90% (active); in test [4] (setting [8]), 97% (active); in test [4] (at 50.0 µM) it was 90.8% (active). For the same molecule, the growth inhibition was 98% (active) in test [5] (setting [7]); 99% (active) in test [5] (setting [8]); 89.4% (active) in test [5] (at 50.0 µM); 95% (active) in test [6] (setting [7]); 99% (active) in test [6] (setting [8]); 90.8% (active) in test [6] (at 50.0 µM).
On to `O=C(C[n+]1ccccc1)c1ccc2ccc3ccc(Cl)cc3c2c1`, for which the growth inhibition in test [1] (setting [7]) was 4%; in test [1] (setting [8]) it was 67%; in test [1] (at 50.0 µM), 59.1%; in test [2] (setting [7]), 0%; in test [2] (setting [8]), 26%; in test [2] (at 50.0 µM) it was 32%. Also, the growth inhibition is 3% in test [3] (setting [7]); 56% in test [3] (setting [8]); 35.5% in test [3] (at 50.0 µM); 2% in test [4] (setting [7]); 39% in test [4] (setting [8]); -90.4% in test [4] (at 50.0 µM). Besides, the growth inhibition was -2% in test [5] (setting [7]); 46% in test [5] (setting [8]); 2.15% in test [5] (at 50.0 µM); 29% in test [6] (setting [7]); 82% (active) in test [6] (setting [8]); 72.5% (active) in test [6] (at 50.0 µM).
For the molecule `CC(=O)Oc1cc2c(=O)oc3c(OC(C)=O)c(OC(C)=O)c(OC(C)=O)c4c(=O)oc(c1OC(C)=O)c2c34`, the growth inhibition in test [1] (setting [7]) was 40%; in test [1] (setting [8]), 58%; in test [1] (at 50.0 µM), 89.5% (active); in test [2] (setting [7]) it was 41%; in test [2] (setting [8]) it was 48%; in test [2] (at 50.0 µM), 76.6% (active). In addition, the growth inhibition in test [3] (setting [7]) is 37%; in test [3] (setting [8]) it was 61%; in test [3] (at 50.0 µM) it was 87.2% (active); in test [4] (setting [7]), 20%; in test [4] (setting [8]), 40%; in test [4] (at 50.0 µM), 73.8% (active). Further, the growth inhibition in test [5] (setting [7]) is 45%; in test [5] (setting [8]), 71% (active); in test [5] (at 50.0 µM), 88.3% (active); in test [6] (setting [7]), 39%; in test [6] (setting [8]), 45%; in test [6] (at 50.0 µM), 88.2% (active).
Turning to `CCCCCCC1CC(=O)C1(Cl)Cl` (configuration not stated), the growth inhibition in test [1] (setting [7]) is -9%; in test [1] (setting [8]), 100% (active); in test [1] (at 50.0 µM), 89.1% (active); in test [2] (setting [7]), -16%; in test [2] (setting [8]), 100% (active); in test [2] (at 50.0 µM), 93.3% (active). Moreover, the growth inhibition in test [3] (setting [7]) is -17%; in test [3] (setting [8]), 100% (active); in test [3] (at 50.0 µM), 90.1% (active); in test [4] (setting [7]), -4%; in test [4] (setting [8]), 100% (active); in test [4] (at 50.0 µM), 92.5% (active). Besides, the growth inhibition is -32% in test [5] (setting [7]); 100% (active) in test [5] (setting [8]); 92% (active) in test [5] (at 50.0 µM); 12% in test [6] (setting [7]); 100% (active) in test [6] (setting [8]); 86.2% (active) in test [6] (at 50.0 µM).
On to `COc1cccc(/C=C2/Sc3scc(-c4ccccc4)[n+]3C2=O)c1O`, for which the growth inhibition was 14% in test [1] (setting [7]); 20% in test [1] (setting [8]); 80.4% (active) in test [1] (at 50.0 µM); -9% in test [2] (setting [7]); 21% in test [2] (setting [8]); 55.6% in test [2] (at 50.0 µM). For the same molecule, the growth inhibition in test [3] (setting [7]) is -5%; in test [3] (setting [8]), 23%; in test [3] (at 50.0 µM), 82.3% (active); in test [4] (setting [7]) it was -12%; in test [4] (setting [8]), 18%; in test [4] (at 50.0 µM), 61.8%. Further, the growth inhibition was -17% in test [5] (setting [7]); 64% in test [5] (setting [8]); 93.1% (active) in test [5] (at 50.0 µM); 12% in test [6] (setting [7]); 66% in test [6] (setting [8]); 94.1% (active) in test [6] (at 50.0 µM).
For the molecule `CCCc1cc2c(cc1CN(C#N)Cc1cc3c(cc1CCC)OCO3)OCO2`, the growth inhibition was -4% in test [1] (setting [7]); 54% in test [1] (setting [8]); 95.3% (active) in test [1] (at 50.0 µM); 2% in test [2] (setting [7]); 84% (active) in test [2] (setting [8]); 96.3% (active) in test [2] (at 50.0 µM). Also, the growth inhibition in test [3] (setting [7]) was 1%; in test [3] (setting [8]) it was 57%; in test [3] (at 50.0 µM), 93.2% (active); in test [4] (setting [7]) it was -2%; in test [4] (setting [8]) it was 60%; in test [4] (at 50.0 µM), 95.8% (active). For the same molecule, the growth inhibition in test [5] (setting [7]) was -4%; in test [5] (setting [8]) it was 87% (active); in test [5] (at 50.0 µM), 97% (active); in test [6] (setting [7]), -1%; in test [6] (setting [8]), 73% (active); in test [6] (at 50.0 µM) it was 95% (active).
